In PubChem BioAssay (NCI) one finds growth data, which are given here for six compounds.

Molecules are shown by their SMILES. “And” between values parts separate entries of the source, which are not always exact repeats. Identical values can stand only once. The panel holds about 83,000 compounds, 20% with a hit somewhere; the sample as a whole holds those more often.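 48-hour exposure, single concentration, 96-well plates; percent growth endpoint where 0 means no net growth. Active: below 10.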 Values without a mark were called inactive. The source made the active and inactive calls.

Test systems include NCI-H23 lung; NCI-H226 lung; HOP-62 NSCLC; NCI-H460 lung; HOP-92 NSCLC; NCI-H522 lung; A549/ATCC NSCLC; 786-0 renal; COLO 205 colon; DU-145 prostate; K-562 leukemia; MALME-3M melanoma; MDA-MB-231 breast; RXF 393 renal; SF-268 CNS; SF-295 CNS; SF-539 CNS; UACC-257 melanoma; M14 melanoma; NCI-H322M lung.
Holding throughout (assay): NCI-60 one-dose screen, 48 h (100 = growth as untreated, 0 = no growth, -100 = all killed)
Conditions in all cases: 10 µM unless noted

In the case of `CCOC(=O)c1csc(N)n1`, the growth was 105% and 102% in the assay on NCI-H23 lung; 102% and 105% in the assay with NCI-H226 lung; 103% and 96.9% with HOP-62 NSCLC; 105% in the assay on NCI-H460 lung; 96% and 95.7% with HOP-92 NSCLC; 88.7% in the assay with NCI-H522 lung. Besides, the growth was 81.5% and 93.8% in the assay with A549/ATCC NSCLC; 101% and 100% in the assay with 786-0 renal; 129% and 108% in the assay with COLO 205 colon; 105% and 104% with DU-145 prostate; 101% and 102% in the assay on K-562 leukemia; 112% and 108% with MALME-3M melanoma. Further, the growth in the assay with MDA-MB-231 breast was 107% and 98.7%; in the assay with RXF 393 renal, 100%; with SF-268 CNS, 108% and 96.7%; in the assay on SF-295 CNS, 99.8% and 92.5%; with SF-539 CNS, 94.8% and 101%; in the assay with UACC-257 melanoma it was 87.3%. In the assay with M14 melanoma, the growth is 118% and 98.3%.

Turning to `Nc1nc(N)c2cc(S(=O)(=O)c3ccccc3)ccc2n1`, the growth was 45% and 40.9% in the assay with NCI-H23 lung; 63.2% and 79.3% in the assay on NCI-H226 lung; 54.8% and 46.3% in the assay with HOP-62 NSCLC; 18.3% and 14.7% with NCI-H460 lung; 64.9% and 92.5% with HOP-92 NSCLC; 46.2% and 68.9% with NCI-H522 lung. Further, the growth was 13.4% and 25.7% with A549/ATCC NSCLC; 29.5% and 26.8% with 786-0 renal; 53.7% and 58.3% in the assay with COLO 205 colon; 30.3% and 40.9% in the assay on DU-145 prostate; 16.7% and 26.1% with K-562 leukemia; 58.1% and 29% in the assay with MALME-3M melanoma. Further, the growth with MDA-MB-231 breast is 48.9% and 51.8%; in the assay on RXF 393 renal, 62% and 85.6%; with SF-268 CNS, 40.1% and 38%; with SF-295 CNS it was 18.9%; with SF-539 CNS, 30.5% and 21.8%; in the assay on UACC-257 melanoma, 39% and 59.2%. In the assay on M14 melanoma, the growth was 35.2% and 31.9%.

With `O=C1c2ccccc2C(c2ccccc2)C1c1ccccc1` (stereo not drawn), the growth was 91% in the assay on NCI-H23 lung; 101% in the assay on NCI-H226 lung; 92.5% in the assay on NCI-H322M lung; 98.6% with HOP-62 NSCLC; 80.2% with HOP-92 NSCLC; 86.2% in the assay on NCI-H522 lung. The growth in the assay on A549/ATCC NSCLC is 91.3%; with 786-0 renal, 107%; with COLO 205 colon it was 101%; in the assay with DU-145 prostate, 104%; in the assay on K-562 leukemia it was 77.2%; with MALME-3M melanoma, 99.5%. Further, the growth was 89.1% with MDA-MB-231 breast; 102% in the assay on RXF 393 renal; 97.9% in the assay on SF-268 CNS; 94.8% with SF-295 CNS; 101% in the assay on SF-539 CNS; 96.3% in the assay with UACC-257 melanoma. In addition, in the assay with M14 melanoma, the growth is 97.7%.

Turning to `Cc1ccc(NC(=S)N/C=C(\c2ccccc2)S(=O)Cc2ccccc2)c(C)c1` (stereo not drawn), the growth in the assay on NCI-H23 lung was 99.7%; in the assay on NCI-H226 lung it was 90.2%; with HOP-62 NSCLC, 95.8%; with HOP-92 NSCLC it was 80.1%; in the assay with NCI-H522 lung, 90.5%; with A549/ATCC NSCLC it was 97.7%. Further, the growth with 786-0 renal was 98.2%; in the assay with COLO 205 colon, 104%; in the assay on DU-145 prostate, 109%; in the assay on K-562 leukemia, 98.2%; in the assay with MALME-3M melanoma it was 106%; with MDA-MB-231 breast it was 104%. For the same compound, the growth is 106% in the assay on RXF 393 renal; 101% with SF-268 CNS; 98.9% in the assay on SF-295 CNS; 103% with SF-539 CNS; 98.9% in the assay with UACC-257 melanoma; 97.3% in the assay with M14 melanoma.

In the case of `O=C(c1ccncc1)c1c(Cc2ccccc2)ccc2ccccc12`, the growth is 55.2% with NCI-H23 lung; 82.5% in the assay with NCI-H226 lung; 95.1% in the assay on HOP-62 NSCLC; 89.8% in the assay on NCI-H460 lung; 82% with HOP-92 NSCLC; 27.8% in the assay on NCI-H522 lung. Further, the growth in the assay on A549/ATCC NSCLC is 72.2%; with 786-0 renal, 104%; in the assay with COLO 205 colon, 87%; in the assay with DU-145 prostate it was 99.2%; in the assay with K-562 leukemia, 101%; with MALME-3M melanoma, 32.3%. Also, the growth is 70.2% in the assay with MDA-MB-231 breast; 84% in the assay on RXF 393 renal; 117% in the assay on SF-268 CNS; 83.6% in the assay with SF-295 CNS; 95.3% with SF-539 CNS; -14.4% (active) in the assay on UACC-257 melanoma. Also, in the assay with M14 melanoma, the growth is 108%.

As for `CC(=O)/C(N=Nc1ccc(S(=O)(=O)c2ccc(N=N/C(C(C)=O)=C(/C)O)cc2)cc1)=C(\C)O`, the growth was 97.6% with NCI-H23 lung; 114% in the assay on NCI-H226 lung; 103% with HOP-62 NSCLC; 93.2% with NCI-H460 lung; 90.3% with HOP-92 NSCLC; 105% with NCI-H522 lung. For the same compound, the growth was 105% with A549/ATCC NSCLC; 112% with 786-0 renal; 113% with COLO 205 colon; 104% in the assay on DU-145 prostate; 111% in the assay with K-562 leukemia; 106% with MALME-3M melanoma. For the same compound, the growth in the assay on MDA-MB-231 breast was 113%; in the assay with RXF 393 renal it was 165%; in the assay with SF-268 CNS, 101%; in the assay on SF-295 CNS, 118%; with SF-539 CNS, 112%; with UACC-257 melanoma it was 109%. Further, in the assay with M14 melanoma, the growth is 105%.
